# Where a name gives a salt, the structure may show the parent alone. ± gives the standard deviation of the averaged measurements. In all, about 1,900 compounds were measured (“normalised cell viability (NPI; 0 = phenylarsine oxide control, 1 = DMSO control)”: median about 1, lowest 2% from about 0.039 on). What follows is part of a selection rich in the lowest values, with near analogues and random picks from the rest.
# Test system: NCI-H1944
# Test: normalised cell viability (NPI; 0 = phenylarsine oxide control, 1 = DMSO control) (fraction of DMSO control); NCI-H1944 is a non-small cell lung cancer line; higher = more viable cells (less compound toxicity)
# Conditions: 6 days
# [1] = glucocorticoid arm: hydrocortisone 2.75 uM co-treatment, compound 1 µM
# [2] = glucocorticoid arm: hydrocortisone 2.75 uM co-treatment, compound 5 µM
# [3] = glucocorticoid arm: hydrocortisone 2.75 uM pre-treated 2 days and continued, compound 1 µM
# [4] = glucocorticoid arm: hydrocortisone 2.75 uM pre-treated 2 days and continued, compound 5 µM
# [5] = glucocorticoid arm: vehicle, compound 1 µM
# [6] = glucocorticoid arm: vehicle, compound 5 µM
# 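Also: CTB read-out in 384-well plates, triplicate wells, NPI normalised per plate against 1 µM phenylarsine oxide (0) and 0.1% DMSO (1) controls.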
smiles,measurement,setting,value
CC(=O)O[C@@]12CO[C@@H]1C[C@H](O)[C@@]1(C)C(=O)[C@H](O)C3=C(C)[C@@H](OC(=O)[C@H](O)[C@@H](NC(=O)OC(C)(C)C)c4ccccc4)C[C@@](O)([C@@H](OC(=O)c4ccccc4)[C@H]21)C3(C)C [Docetaxel],normalised cell viability,[1],0.159 ± 0.0035
same,normalised cell viability,[2],0.163 ± 0.0095
same,normalised cell viability,[3],0.462 ± 0.023
same,normalised cell viability,[4],0.518 ± 0.015
same,normalised cell viability,[5],0.049 ± 0.0034
same,normalised cell viability,[6],0.0428 ± 0.0097
CC(=O)O[C@H]1C(=O)[C@@]2(C)[C@H]([C@H](OC(=O)c3ccccc3)[C@]3(O)C[C@H](OC(=O)[C@H](O)[C@@H](NC(=O)c4ccccc4)c4ccccc4)C(C)=C1C3(C)C)[C@]1(OC(C)=O)CO[C@@H]1C[C@@H]2O [Taxol],normalised cell viability,[1],0.122 ± 0.012
same,normalised cell viability,[2],0.117 ± 0.015
same,normalised cell viability,[3],0.8513 ± 0.0064
same,normalised cell viability,[4],0.802 ± 0.051
same,normalised cell viability,[5],0.0515 ± 0.0084
same,normalised cell viability,[6],0.0382 ± 0.0051
CO[C@H]1C(=O)[C@]2(C)[C@@H](OC)C[C@H]3OC[C@@]3(OC(C)=O)[C@H]2[C@H](OC(=O)c2ccccc2)[C@]2(O)C[C@H](OC(=O)[C@H](O)[C@@H](NC(=O)OC(C)(C)C)c3ccccc3)C(C)=C1C2(C)C [Cabazitaxel],normalised cell viability,[1],0.191 ± 0.012
same,normalised cell viability,[2],1.05 ± 0.021
same,normalised cell viability,[3],0.468 ± 0.0065
same,normalised cell viability,[4],1.05 ± 0.015
same,normalised cell viability,[5],0.0505 ± 0.01
same,normalised cell viability,[6],1.007 ± 0.0058
CC(=O)O[C@H]1C(=O)[C@@]2(C)[C@H]([C@H](OC(=O)c3ccccc3)[C@]3(O)C[C@H](OC(=O)[C@H](O)[C@@H](NC(=O)c4ccccc4)c4ccccc4)C(C)=C1C3(C)C)[C@]1(OC(C)=O)CO[C@@H]1C[C@@H]2O [Paclitaxel; Taxol],normalised cell viability,[1],0.131 ± 0.0057
same,normalised cell viability,[2],1.03 ± 0.01
same,normalised cell viability,[3],0.466 ± 0.032
same,normalised cell viability,[4],1.02 ± 0.011
same,normalised cell viability,[5],0.0302 ± 0.0049
same,normalised cell viability,[6],1.01 ± 0.01
COC(=O)C1=C(C)NC(C)=C([N+](=O)[O-])C1c1ccccc1C(F)(F)F (racemic),normalised cell viability,[1],0.99 ± 0.0072
same,normalised cell viability,[2],0.942 ± 0.02
same,normalised cell viability,[3],0.9753 ± 0.0031
same,normalised cell viability,[4],0.9355 ± 0.00071
same,normalised cell viability,[5],0.962 ± 0.01
same,normalised cell viability,[6],0.947 ± 0.011
CC[C@]1(O)C[C@@H]2CN(CCc3c([nH]c4ccccc34)[C@@](C(=O)OC)(c3cc4c(cc3OC)N(C)[C@H]3[C@@](O)(C(=O)OC)[C@H](OC(C)=O)[C@]5(CC)C=CCN6CC[C@]43[C@@H]65)C2)C1 [Vinblastine sulfate salt],normalised cell viability,[1],0.361 ± 0.02
same,normalised cell viability,[2],0.337 ± 0.021
same,normalised cell viability,[3],0.795 ± 0.17
same,normalised cell viability,[4],0.94 ± 0.023
same,normalised cell viability,[5],0.0757 ± 0.0017
same,normalised cell viability,[6],0.0495 ± 0.005
CCC1=C[C@@H]2CN(C1)Cc1c([nH]c3ccccc13)[C@@](C(=O)OC)(c1cc3c(cc1OC)N(C)[C@H]1[C@@](O)(C(=O)OC)[C@H](OC(C)=O)[C@]4(CC)C=CCN5CC[C@]31[C@@H]54)C2 [Vinorelbine tartrate],normalised cell viability,[1],0.327 ± 0.0017
same,normalised cell viability,[2],0.35 ± 0.02
same,normalised cell viability,[3],0.629 ± 0.017
same,normalised cell viability,[4],0.683 ± 0.036
same,normalised cell viability,[5],0.0577 ± 0.0028
same,normalised cell viability,[6],0.0356 ± 0.0026
CC[C@]1(O)C[C@@H]2CN(CCc3c([nH]c4ccccc34)[C@@](C(=O)OC)(c3cc4c(cc3OC)N(C)[C@H]3[C@@](O)(C(=O)OC)[C@H](OC(C)=O)[C@]5(CC)C=CCN6CC[C@]43[C@@H]65)C2)C1 [Vinblastine sulfate salt; Vinblastine sulfate],normalised cell viability,[1],0.354 ± 0.019
same,normalised cell viability,[2],1.023 ± 0.0058
same,normalised cell viability,[3],0.621 ± 0.029
same,normalised cell viability,[4],1.03 ± 0.027
same,normalised cell viability,[5],0.0439 ± 0.00099
same,normalised cell viability,[6],1.017 ± 0.0058
C=CCN1CCc2c(cc(O)c(O)c2Br)[C@@H](c2ccccc2)C1 [R(+)-6-Bromo-APB hydrobromide],normalised cell viability,[1],0.986 ± 0.017
same,normalised cell viability,[2],1.01
same,normalised cell viability,[3],0.989 ± 0.0095
same,normalised cell viability,[4],1 ± 0.011
same,normalised cell viability,[5],0.976 ± 0.011
same,normalised cell viability,[6],0.9827 ± 0.0035
Cc1cc(C)c(/C=C2\C(=O)Nc3ccccc32)[nH]1,normalised cell viability,[1],1.06 ± 0.01
same,normalised cell viability,[2],1.09 ± 0.015
same,normalised cell viability,[3],1.07 ± 0.044
same,normalised cell viability,[4],1.12 ± 0.017
same,normalised cell viability,[5],1.03
same,normalised cell viability,[6],1.03 ± 0.011
COc1c/c(=C2\C=c3ccccc3=N2)[nH]/c1=C\c1[nH]c(C)cc1C [Obatoclax mesylate (GX15-070)],normalised cell viability,[1],0.972 ± 0.014
same,normalised cell viability,[2],0.42 ± 0.019
same,normalised cell viability,[3],1 ± 0.0087
same,normalised cell viability,[4],1.03 ± 0.015
same,normalised cell viability,[5],0.564 ± 0.07
same,normalised cell viability,[6],0.0292 ± 0.0041
Cc1cc(C)c(/C=C2\C(=O)Nc3ccccc32)[nH]1 [Semaxanib (SU5416)],normalised cell viability,[1],1.09 ± 0.011
same,normalised cell viability,[2],1.15 ± 0.046
same,normalised cell viability,[3],1.09 ± 0.011
same,normalised cell viability,[4],1.11 ± 0.017
same,normalised cell viability,[5],1.023 ± 0.0058
same,normalised cell viability,[6],1.027 ± 0.0058
O=C(O)CCC(NC(=O)c1ccccc1C(=O)O)C(=O)O [Phthalamoyl-L-glutamic acid trisodium],normalised cell viability,[1],0.9933 ± 0.0031
same,normalised cell viability,[2],1.06 ± 0.021
same,normalised cell viability,[3],0.869 ± 0.23
same,normalised cell viability,[4],1.03 ± 0.025
same,normalised cell viability,[5],0.997 ± 0.0052
same,normalised cell viability,[6],1.006 ± 0.0063
CC(NC(=O)Cc1cc(F)cc(F)c1)C(=O)NC1C(=O)N(C)c2ccccc2-c2ccccc21 (stereo unspecified),normalised cell viability,[1],0.977 ± 0.0072
same,normalised cell viability,[2],0.998 ± 0.0035
same,normalised cell viability,[3],0.983 ± 0.015
same,normalised cell viability,[4],0.999 ± 0.019
same,normalised cell viability,[5],0.9847 ± 0.0057
same,normalised cell viability,[6],0.9813 ± 0.007
COc1cc(=O)n(C)c2c(OCC(O)C(C)(C)O)cccc12 (stereo unspecified) [Foliosidine],normalised cell viability,[1],1.005 ± 0.0081
same,normalised cell viability,[2],0.99 ± 0.01
same,normalised cell viability,[3],0.9877 ± 0.0067
same,normalised cell viability,[4],0.981 ± 0.012
same,normalised cell viability,[5],0.998 ± 0.011
same,normalised cell viability,[6],0.9963 ± 0.0021
"O=C(CCCCCCC(=O)Nc1ccccc1)NO [Vorinostat (SAHA, MK0683)]",normalised cell viability,[1],0.94 ± 0.017
same,normalised cell viability,[2],0.585 ± 0.025
same,normalised cell viability,[3],0.959 ± 0.0017
same,normalised cell viability,[4],0.955 ± 0.048
same,normalised cell viability,[5],1.003 ± 0.0058
same,normalised cell viability,[6],0.0617 ± 0.0036
O=C(CCCCCCC(=O)Nc1ccccc1)NO,normalised cell viability,[1],0.959 ± 0.016
same,normalised cell viability,[2],0.569 ± 0.04
same,normalised cell viability,[3],0.978 ± 0.013
same,normalised cell viability,[4],0.912 ± 0.015
same,normalised cell viability,[5],0.969 ± 0.011
same,normalised cell viability,[6],0.075 ± 0.0018
O=C(CCCCCCC(=O)Nc1ccccc1)NO [Vorinostat; SAHA],normalised cell viability,[1],0.928 ± 0.018
same,normalised cell viability,[2],1.04 ± 0.04
same,normalised cell viability,[3],0.95 ± 0.0036
same,normalised cell viability,[4],1.02
same,normalised cell viability,[5],0.995 ± 0.015
same,normalised cell viability,[6],0.9983 ± 0.0029
CC(C)(C)OC(=O)Nc1ccc(-c2cc(C(=O)NCCCCCCC(=O)NO)no2)cc1,normalised cell viability,[1],0.9572 ± 0.0081
same,normalised cell viability,[2],0.244 ± 0.23
same,normalised cell viability,[3],0.991 ± 0.025
same,normalised cell viability,[4],0.677 ± 0.31
same,normalised cell viability,[5],0.806 ± 0.15
same,normalised cell viability,[6],0.0189 ± 0.02
N=C(N)NCCC[C@H](N)C(=O)O [L-Arginine],normalised cell viability,[1],1 ± 0.018
same,normalised cell viability,[2],0.997 ± 0.0027
same,normalised cell viability,[3],0.994 ± 0.0066
same,normalised cell viability,[4],1 ± 0.011
same,normalised cell viability,[5],0.986 ± 0.0085
same,normalised cell viability,[6],1.001 ± 0.0081
CC1(C)CNc2cc(NC(=O)c3cccnc3NCc3ccncc3)ccc21 [Motesanib Diphosphate],normalised cell viability,[1],1.02 ± 0.011
same,normalised cell viability,[2],1 ± 0.031
same,normalised cell viability,[3],1 ± 0.012
same,normalised cell viability,[4],0.992 ± 0.026
same,normalised cell viability,[5],1.001 ± 0.0076
same,normalised cell viability,[6],1.002 ± 0.0076
O=C1NC(=O)C(=Cc2ccc(-c3ccc(F)cc3)o2)S1 (stereo in doubt),normalised cell viability,[1],1 ± 0.018
same,normalised cell viability,[2],1 ± 0.014
same,normalised cell viability,[3],0.996 ± 0.013
same,normalised cell viability,[4],1.01
same,normalised cell viability,[5],0.991 ± 0.0027
same,normalised cell viability,[6],0.9913 ± 0.0083
O=c1[nH]c(=O)n([C@H]2C[C@H](O)[C@@H](CO)O2)cc1/C=C/Br [(E)-5-(2-Bromovinyl)-2'-deoxyuridine],normalised cell viability,[1],1.013 ± 0.0058
same,normalised cell viability,[2],1.01 ± 0.01
same,normalised cell viability,[3],1.003 ± 0.0061
same,normalised cell viability,[4],1.015 ± 0.0071
same,normalised cell viability,[5],0.9783 ± 0.0055
same,normalised cell viability,[6],0.9897 ± 0.0049
C[C@H](NC(=O)/C(C#N)=C/c1cccc(Br)n1)c1ccccc1,normalised cell viability,[1],1.01 ± 0.012
same,normalised cell viability,[2],1.06 ± 0.032
same,normalised cell viability,[3],1.02 ± 0.017
same,normalised cell viability,[4],1.048 ± 0.0075
same,normalised cell viability,[5],0.9985 ± 0.0098
same,normalised cell viability,[6],0.0147 ± 0.011
C[C@@H](NC(=O)/C(C#N)=C/c1ccc(O)c(O)c1)c1ccccc1 [Tyrphostin AG 527],normalised cell viability,[1],1.013 ± 0.0058
same,normalised cell viability,[2],0.9963 ± 0.0038
same,normalised cell viability,[3],0.879 ± 0.22
same,normalised cell viability,[4],0.999 ± 0.011
same,normalised cell viability,[5],1.003 ± 0.0058
same,normalised cell viability,[6],1.003 ± 0.0061
CCC[C@H](NC(=O)/C(C#N)=C/c1cccc(Br)n1)c1ccccc1,normalised cell viability,[1],1.017 ± 0.0058
same,normalised cell viability,[2],0.726 ± 0.1
same,normalised cell viability,[3],1.02 ± 0.01
same,normalised cell viability,[4],1.09 ± 0.025
same,normalised cell viability,[5],0.996 ± 0.0046
same,normalised cell viability,[6],0.339 ± 0.026
